Source: PubChem BioAssay AID1159580 (chemical genetic matrix, 2015)
Values joined by “and” are separate entries in the source; they are usually repeats but may differ in a detail not shown here. Equal values may be shown once. The whole screen tested about 5,500 compounds, of which about 2,000 (36%) were called active. Another 18% or so got no clear call; they are omitted. Rule as the data show it: active = normalized growth mostly below about 0.91 (no sharp cut-off); inconclusive = no clear call, values can overlap the other calls; inactive = mostly above about 0.92. Some of the results follow.

Experiment: chemical genetic growth profiling, strain panel (AID 1159580);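 also: tested at 20 µM; growth read once vehicle control cultures reached saturation at 30 °C; 1 = growth at the plate median or of vehicle wells; lower values mean less growth of the strain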
Conditions: S. cerevisiae deletion strains, growth OD

Measured: normalized growth

CC(=O)O[C@H]1CC[C@@]2(C)C(CC[C@]3(C)C2CC=C2C4CC(C)(C)CC[C@]4(C)CC[C@]23C)C1(C)C (stereo partly drawn)
inactive: locus YAL013W, strain DEP1, stronger effect = lower value 1.02 | locus YAL021C, strain ccr4, stronger effect = lower value 0.919 | locus YAL026C, strain drs2, stronger effect = lower value 1.01 | locus YAL030W, strain snc1, stronger effect = lower value 0.979 | locus YBL061C, strain skt5, stronger effect = lower value 0.996 | locus YBR009C, strain hhf1, stronger effect = lower value 0.973 | locus YBR021W, strain FUR4, stronger effect = lower value 1.01 | locus YBR023C, strain chs3, stronger effect = lower value 0.982 | locus YBR171W, strain sec66, stronger effect = lower value 0.99 | locus YBR229C, strain ROT2, stronger effect = lower value 1 | locus YBR231C, strain swc5, stronger effect = lower value 1.01 | locus YBR279W, strain paf1, stronger effect = lower value 0.999 | locus YCL011C, strain gbp2, stronger effect = lower value 0.962 | locus YCL016C, strain dcc1, stronger effect = lower value 0.964 | locus YCL029C, strain bik1, stronger effect = lower value 1 | locus YCL061C, strain MRC1, stronger effect = lower value 0.99 | locus YCL069W, strain vba3, stronger effect = lower value 0.978 | locus YCR088W, strain abp1, stronger effect = lower value 0.991 | locus YDL005C, strain med2, stronger effect = lower value 0.988 | locus YDL035C, strain GPR1, stronger effect = lower value 1.03 | locus YDL040C, strain nat1, stronger effect = lower value 0.989 | locus YDL074C, strain BRE1, stronger effect = lower value 1.06 | locus YDL101C, strain DUN1, stronger effect = lower value 1.02 | locus YDL185W, strain tfp1, stronger effect = lower value 1.02 | locus YDL192W, strain arf1, stronger effect = lower value 1 | locus YDR001C, strain nth1, stronger effect = lower value 0.968 | locus YDR069C, strain doa4, stronger effect = lower value 0.971 | locus YDR101C, strain arx1, stronger effect = lower value 0.997 | locus YDR137W, strain rgp1, stronger effect = lower value 0.973 | locus YDR150W, strain NUM1, stronger effect = lower value 1.01 | locus YDR159W, strain sac3, stronger effect = lower value 0.998 | locus YDR162C, strain NBP2, stronger effect = lower value 1.03 | locus YDR195W, strain ref2 0.953 | locus YDR297W, strain sur2, stronger effect = lower value 1 | locus YDR318W, strain mcm21, stronger effect = lower value 1.01 | locus YDR334W, strain swr1, stronger effect = lower value 0.98 | locus YDR335W, strain msn5, stronger effect = lower value 0.989 | locus YDR388W, stronger effect = lower value 1.02 | locus YDR392W, strain spt3, stronger effect = lower value 0.889 | locus YDR502C, strain sam2, stronger effect = lower value 1.02 | locus YEL003W, strain gim4, stronger effect = lower value 1.02 | locus YEL037C, strain rad23, stronger effect = lower value 0.978 | locus YEL061C, strain CIN8 (second series), stronger effect = lower value 0.978 | locus YER015W, strain faa2, stronger effect = lower value 0.981 | locus YER016W, strain bim1, stronger effect = lower value 0.992 | locus YER110C, stronger effect = lower value 1.01 | locus YER111C, strain swi4, stronger effect = lower value 0.99 | locus YER155C, strain BEM2 (second series), stronger effect = lower value 1.02 | locus YER155C, strain BEM2, stronger effect = lower value 1.01 | locus YER167W, strain BCK2, stronger effect = lower value 1 | locus YFR010W, strain ubp6, stronger effect = lower value 0.992 | locus YGL078C, strain dbp3, stronger effect = lower value 1.06 | locus YGL086W, strain mad1, stronger effect = lower value 1.01 | locus YGL167C, strain pmr1, stronger effect = lower value 0.975 | locus YGL173C, strain kem1, stronger effect = lower value 1 | locus YGL227W, strain vid30, stronger effect = lower value 0.987 | locus YGL240W, strain doc1, stronger effect = lower value 1.01 | locus YGL248W, strain PDE1, stronger effect = lower value 1.02 | locus YGL253W, strain hxk2, stronger effect = lower value 1.02 | locus YGR078C, strain PAC10, stronger effect = lower value 1.03 | locus YGR135W, strain pre9, stronger effect = lower value 1.04 | locus YGR252W, strain gcn5, stronger effect = lower value 1.08 | locus YHR013C, strain ard1, stronger effect = lower value 0.943 | locus YHR027C, strain rpn1, stronger effect = lower value 0.983 | locus YHR030C, strain SLT2, stronger effect = lower value 1.01 and 1.03 | locus YHR079C, strain IRE1 (second series), stronger effect = lower value 1.01 | locus YHR079C, strain IRE1, stronger effect = lower value 1.03 | locus YHR094C, strain hxt1, stronger effect = lower value 1.02 | locus YHR129C, strain ARP1, stronger effect = lower value 1.01 | locus YHR142W, strain chs7, stronger effect = lower value 0.959 | locus YHR200W, strain rpn10, stronger effect = lower value 1.02 | locus YIL066C, strain RNR3, stronger effect = lower value 1.01 | locus YIL073C, strain SPO22, stronger effect = lower value 1.04 | locus YIL125W, strain kgd1, stronger effect = lower value 1.01 | locus YIR030C, strain dcg1, stronger effect = lower value 1.04 | locus YJL092W, strain hpr5, stronger effect = lower value 0.975 | locus YJL095W, strain BCK1 (second series), stronger effect = lower value 0.986 | locus YJL095W, strain BCK1, stronger effect = lower value 1.04 and 1.02 | locus YJL115W, strain asf1, stronger effect = lower value 0.968 | locus YJL129C, strain trk1, stronger effect = lower value 0.993 | locus YJL134W, strain LCB3, stronger effect = lower value 1.01 | locus YJL154C, strain vps35, stronger effect = lower value 0.975 | locus YJL164C, strain tpk1, stronger effect = lower value 0.949 | locus YJL166W, strain qcr8, stronger effect = lower value 0.999 | locus YJL168C, strain set2, stronger effect = lower value 1.02 | locus YJL187C, strain SWE1 (second series), stronger effect = lower value 1.03 | locus YJL187C, strain SWE1, stronger effect = lower value 0.986 | locus YJR043C, strain POL32, stronger effect = lower value 1.01 | locus YJR066W, strain TOR1, stronger effect = lower value 0.976 | locus YKL009W, strain mrt4, stronger effect = lower value 1 | locus YKL068W, stronger effect = lower value 1.02 | locus YKL085W, strain MDH1 (second series), stronger effect = lower value 1.01 | locus YKL085W, strain MDH1, stronger effect = lower value 1.01 | locus YKL160W, strain elf1, stronger effect = lower value 0.963 | locus YKL190W, strain CNB1, stronger effect = lower value 1.01 | locus YKR001C, strain vps1, stronger effect = lower value 0.997 | locus YKR026C, strain gcn3, stronger effect = lower value 0.991 | locus YKR091W, strain srl3, stronger effect = lower value 0.986 | locus YLL001W, strain dnm1, stronger effect = lower value 0.978 | locus YLL026W, stronger effect = lower value 0.978 | locus YLL041C, strain sdh2, stronger effect = lower value 0.976 | locus YLR027C, strain aat2, stronger effect = lower value 0.989 | locus YLR039C, strain RIC1, stronger effect = lower value 0.999 | locus YLR058C, strain SHM2, stronger effect = lower value 1.02 | locus YLR102C, strain apc9, stronger effect = lower value 1 | locus YLR113W, strain HOG1, stronger effect = lower value 1 | locus YLR221C, strain rsa3, stronger effect = lower value 1.03 | locus YLR258W, strain gsy2, stronger effect = lower value 0.962 | locus YLR262C, strain YPT6 (second series), stronger effect = lower value 0.976 | locus YLR262C, strain YPT6, stronger effect = lower value 1.01 | locus YLR268W, strain sec22, stronger effect = lower value 1.02 | locus YLR320W, strain mms22, stronger effect = lower value 1.05 | locus YLR342W, strain FKS1, stronger effect = lower value 0.991 | locus YLR357W, strain rsc2, stronger effect = lower value 0.973 | locus YLR370C, strain arc18, stronger effect = lower value 0.967 | locus YLR371W, strain rom2, stronger effect = lower value 1.02 | locus YLR384C, strain iki3, stronger effect = lower value 1 | locus YLR418C, strain cdc73, stronger effect = lower value 1.05 | locus YML016C, strain PPZ1, stronger effect = lower value 0.996 | locus YML032C, strain rad52, stronger effect = lower value 1 | locus YML120C, strain ndi1, stronger effect = lower value 0.96 | locus YML124C, strain tub3, stronger effect = lower value 1.01 | locus YMR058W, strain fet3, stronger effect = lower value 0.996 | locus YMR078C, strain ctf18, stronger effect = lower value 1.03 | locus YMR125W, strain sto1, stronger effect = lower value 0.948 | locus YMR129W, stronger effect = lower value 0.988 | locus YMR205C, strain PFK2, stronger effect = lower value 0.959 | locus YMR223W, strain ubp8, stronger effect = lower value 1.02 | locus YMR231W, strain pep5, stronger effect = lower value 0.994 | locus YMR263W, strain SAP30, stronger effect = lower value 1.03 | locus YMR307W, strain GAS1, stronger effect = lower value 1.11 | locus YNL067W, strain RPL9B, stronger effect = lower value 1.04 | locus YNL071W, strain lat1, stronger effect = lower value 0.982 | locus YNL153C, strain GIM3, stronger effect = lower value 1.03 | locus YNL183C, strain NPR1, stronger effect = lower value 0.964 | locus YNL209W, strain ssb2, stronger effect = lower value 0.984 | locus YNL233W, strain BNI4, stronger effect = lower value 1.02 | locus YNL248C, strain rpa49, stronger effect = lower value 0.918 | locus YNL250W, strain rad50, stronger effect = lower value 1.02 | locus YNL271C, strain bni1, stronger effect = lower value 1.03 | locus YNL298W, strain CLA4, stronger effect = lower value 1.03 | locus YNL307C, strain MCK1, stronger effect = lower value 1.02 | locus YNL322C, strain KRE1 (second series), stronger effect = lower value 0.982 | locus YNR049C, strain mso1, stronger effect = lower value 0.966 | locus YNR052C, strain pop2, stronger effect = lower value 1.02 | locus YOL012C, strain htz1 1.53 | locus YOL147C, strain pex11, stronger effect = lower value 1.01 | locus YOR001W, strain rrp6, stronger effect = lower value 1.01 | locus YOR061W, strain CKA2, stronger effect = lower value 1.02 | locus YOR069W, strain VPS5, stronger effect = lower value 1.01 | locus YOR070C, strain gyp1, stronger effect = lower value 1.02 | locus YOR080W, strain dia2, stronger effect = lower value 1 | locus YOR083W, strain WHI5, stronger effect = lower value 0.957 | locus YOR106W, strain vam3, stronger effect = lower value 0.929 | locus YOR136W, strain idh2, stronger effect = lower value 1.01 | locus YOR144C, strain elg1, stronger effect = lower value 1.01 | locus YOR184W, strain ser1, stronger effect = lower value 1.01 | locus YOR231W, strain MKK1, stronger effect = lower value 1 | locus YOR265W, strain rbl2, stronger effect = lower value 0.998 | locus YOR270C, strain vph1, stronger effect = lower value 1.03 | locus YOR290C, strain snf2, stronger effect = lower value 0.906 | locus YOR316C, strain cot1, stronger effect = lower value 1.01 | locus YPL051W, strain arl3, stronger effect = lower value 1.01 | locus YPL078C, strain atp4, stronger effect = lower value 0.945 | locus YPL106C, strain sse1, stronger effect = lower value 0.94 | locus YPL240C, strain hsp82, stronger effect = lower value 0.995 | locus YPL241C, strain CIN2, stronger effect = lower value 1.01 | locus YPL256C, strain CLN2, stronger effect = lower value 1.06 | locus YPR119W, strain clb2, stronger effect = lower value 1.02 | locus YPR141C, strain kar3, stronger effect = lower value 1.02 | locus YPR163C, strain tif3, stronger effect = lower value 1.02 | locus YPR167C, strain met16, stronger effect = lower value 1.02 | strain wtn01, stronger effect = lower value 1.02
